Measured values published in PubChem BioAssay (NCI).
This is part of a sample that, as a whole, favours compounds with a hit. Of some 83,000 tested, about 20% had one in any assay.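 For each line, cells grew in 96-well plates with the test compound present at a single concentration for 48 hours.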 Unmarked numbers belong to inactive results. The source made the active and inactive calls. How the source made its calls: active means growth percent below 10; inactive means the rest.

Experiments:
Test in all cases: NCI-60 one-dose screen, 48 h (100 = growth as untreated, 0 = no growth, -100 = all killed)
Conditions in all cases: 10 µM unless noted
[1] = tested on: NCI-H23 lung
[2] = tested on: NCI-H226 lung
[3] = tested on: NCI-H322M lung
[4] = tested on: HOP-62 NSCLC
[5] = tested on: NCI-H460 lung
[6] = tested on: HOP-92 NSCLC
[7] = tested on: NCI-H522 lung
[8] = tested on: A549/ATCC NSCLC
[9] = tested on: 786-0 renal
[10] = tested on: COLO 205 colon
[11] = tested on: DU-145 prostate
[12] = tested on: K-562 leukemia
[13] = tested on: MALME-3M melanoma
[14] = tested on: MDA-MB-231 breast
[15] = tested on: RXF 393 renal
[16] = tested on: SF-268 CNS
[17] = tested on: SF-295 CNS
[18] = tested on: SF-539 CNS
[19] = tested on: UACC-257 melanoma
[20] = tested on: M14 melanoma

CC(C)(C)c1ccc(CCO)cc1
growth [1]: 97.5%
growth [2]: 91.8%
growth [3]: 84.5%
growth [4]: 97.5%
growth [5]: 109%
growth [6]: 100%
growth [7]: 85.4%
growth [8]: 103%
growth [9]: 98.2%
growth [10]: 110%
growth [11]: 114%
growth [12]: 91.3%
growth [13]: 82.5%
growth [14]: 102%
growth [15]: 117%
growth [16]: 104%
growth [17]: 88.7%
growth [18]: 88.6%
growth [19]: 97.2%
growth [20]: 104%

CN1CCC(CN2c3ccccc3Sc3ccccc32)C1 (centres undefined)
growth [1]: 88.9%
growth [2]: 111%
growth [3]: 86.3%
growth [4]: 91.5%
growth [5]: 101%
growth [6]: -0.214% (active)
growth [7]: 86.2%
growth [8]: 90.7%
growth [9]: 69%
growth [10]: 84.6%
growth [11]: 92.4%
growth [12]: 38%
growth [13]: 79.8%
growth [14]: 59.5%
growth [15]: 91.4%
growth [16]: 89.2%
growth [17]: 95.7%
growth [18]: 86.3%
growth [19]: 88.6%
growth [20]: 73.6%

NC1=C(Br)C(=O)c2ncccc2C1=O
growth [1]: -46% (active)
growth [2]: 90.4%
growth [3]: 34.9%
growth [4]: -73.1% (active)
growth [5]: -73.9% (active)
growth [6]: 34.5%
growth [7]: -59.1% (active)
growth [8]: -52.6% (active)
growth [9]: 11.4%
growth [10]: 37.9%
growth [11]: -57.8% (active)
growth [12]: -44.2% (active)
growth [13]: -85.9% (active)
growth [14]: 19.2%
growth [15]: 13.5%
growth [16]: -43.9% (active)
growth [17]: -84.3% (active)
growth [18]: -91.5% (active)
growth [19]: -58.4% (active)
growth [20]: -88.7% (active)

OC(c1cc(C23CC4CC(CC(C4)C2)C3)nc2c(Cl)cc(Cl)cc12)C1CCCCN1 (centres undefined)
growth [1]: -53.9% (active)
growth [2]: -69.4% (active)
growth [3]: -19.3% (active)
growth [4]: -88.6% (active)
growth [5]: -71.4% (active)
growth [6]: -80.7% (active)
growth [7]: -81% (active)
growth [8]: -74.6% (active)
growth [9]: -55% (active)
growth [10]: -87.2% (active)
growth [11]: -93.6% (active)
growth [12]: -67% (active)
growth [13]: -16.3% (active)
growth [14]: -62.2% (active)
growth [15]: -91.4% (active)
growth [16]: -86.9% (active)
growth [18]: -76.9% (active)
growth [19]: -69.1% (active)
growth [20]: -85.6% (active)

CCCOS(=O)(=O)c1ccccc1
growth [1]: 101%
growth [2]: 103%
growth [3]: 102%
growth [4]: 84.6%
growth [5]: 106%
growth [6]: 76.1%
growth [7]: 104%
growth [8]: 111%
growth [9]: 121%
growth [10]: 108%
growth [11]: 118%
growth [12]: 128%
growth [13]: 111%
growth [14]: 107%
growth [15]: 112%
growth [16]: 106%
growth [17]: 113%
growth [18]: 102%
growth [19]: 111%
growth [20]: 115%

O=C(NOC(=O)c1ccccc1)c1ccccc1
growth [1]: 107%
growth [2]: 106%
growth [3]: 119%
growth [4]: 105%
growth [5]: 97.9%
growth [6]: 101%
growth [7]: 98%
growth [8]: 120%
growth [9]: 93.9%
growth [10]: 117%
growth [11]: 112%
growth [12]: 40.8%
growth [13]: 109%
growth [14]: 111%
growth [15]: 110%
growth [16]: 101%
growth [17]: 112%
growth [18]: 102%
growth [19]: 124%
growth [20]: 104%

CCN1CCCC(Nc2cc(C)nc(/N=C(/N)Nc3ccc(Cl)c(Cl)c3)n2)C1 (centres undefined)
growth [1]: 33.2%
growth [2]: 32.2%
growth [3]: -17.1% (active)
growth [4]: -7.52% (active)
growth [5]: -18.8% (active)
growth [6]: -68.4% (active)
growth [7]: -69.5% (active)
growth [8]: -25.1% (active)
growth [9]: -82.7% (active)
growth [10]: -77.6% (active)
growth [11]: 30.3%
growth [12]: -69.2% (active)
growth [13]: -70.6% (active)
growth [14]: -56.6% (active)
growth [15]: -81.3% (active)
growth [16]: -54.4% (active)
growth [18]: -73.7% (active)
growth [19]: -84.9% (active)
growth [20]: -77.9% (active)

CCN1/C(=C/C(C)=C/c2sc3ccc4ccccc4c3[n+]2CC)Sc2ccc3ccccc3c21
growth [1]: -65.5% (active)
growth [2]: -82.4% (active)
growth [3]: -97.8% (active)
growth [4]: -65.2% (active)
growth [5]: -90.5% (active)
growth [6]: -89.1% (active)
growth [7]: -77.3% (active)
growth [8]: -76.8% (active)
growth [9]: -88.5% (active)
growth [10]: -83.6% (active)
growth [11]: -100% (active)
growth [12]: -23.7% (active)
growth [13]: -87% (active)
growth [14]: -82.5% (active)
growth [15]: -88.1% (active)
growth [16]: -91.1% (active)
growth [17]: -93% (active)
growth [18]: -98.1% (active)
growth [19]: -82.2% (active)
growth [20]: -79.8% (active)

CCCCCCCCCCCC[S+](C)CC(=O)[O-] (centres undefined)
growth [1]: 25.9%
growth [2]: 44.3%
growth [3]: 89.4%
growth [4]: 38.7%
growth [5]: 54%
growth [6]: 30.7%
growth [7]: 46.5%
growth [8]: 68.4%
growth [9]: 23.3%
growth [10]: 2.95% (active)
growth [11]: 54.8%
growth [12]: 30.7%
growth [13]: 51.2%
growth [15]: 0.613% (active)
growth [16]: 30.6%
growth [17]: 38.6%
growth [18]: 53.7%
growth [19]: 56.7%

Cc1cc(N/N=C/c2ccccn2)nc2ccccc12
growth [1]: 14%
growth [2]: -1.94% (active)
growth [3]: 7.17% (active)
growth [4]: 0.2% (active)
growth [5]: 3.05% (active)
growth [6]: -2.87% (active)
growth [7]: -25.6% (active)
growth [8]: 1.82% (active)
growth [9]: 8.98% (active)
growth [10]: 20.5%
growth [11]: 18.2%
growth [12]: 9.21% (active)
growth [13]: 8.16% (active)
growth [14]: 42%
growth [15]: 8.96% (active)
growth [16]: 5.12% (active)
growth [18]: -37.8% (active)
growth [19]: -22.6% (active)
growth [20]: -39.7% (active)

O=C(CCl)N(c1ccccc1)c1ccccc1
growth [1]: 98.1%
growth [2]: 102%
growth [3]: 95%
growth [4]: 105%
growth [5]: 111%
growth [6]: 78.5%
growth [7]: -29.7% (active)
growth [8]: 103%
growth [9]: 108%
growth [10]: 111%
growth [11]: 110%
growth [12]: 105%
growth [13]: 98.6%
growth [14]: 114%
growth [15]: 104%
growth [16]: 105%
growth [17]: 103%
growth [18]: 108%
growth [19]: 94.1%
growth [20]: 95.9%

CC1=CC(=O)C=CC1(C)C(Cl)(Cl)Cl (centres undefined)
growth [1]: 100%
growth [2]: 95.2%
growth [3]: 102%
growth [4]: 84.7%
growth [5]: 104%
growth [6]: 106%
growth [7]: 82.2%
growth [8]: 68.4%
growth [9]: 101%
growth [10]: 89.7%
growth [11]: 124%
growth [12]: 107%
growth [13]: 91.2%
growth [14]: 92.2%
growth [15]: 115%
growth [16]: 107%
growth [17]: 102%
growth [19]: 69.8%
growth [20]: 97.8%

Cc1oc2c(C)c3oc(=O)cc(C)c3cc2c1CCl
growth [1]: 84.9%
growth [2]: 75.5%
growth [3]: 75.9%
growth [4]: 92.3%
growth [5]: 91.8%
growth [6]: 58.5%
growth [7]: 54.7%
growth [8]: 88.5%
growth [9]: 84.2%
growth [10]: 83.8%
growth [11]: 72.8%
growth [12]: 59%
growth [13]: 95.8%
growth [14]: 81.7%
growth [15]: 83.6%
growth [16]: 75.9%
growth [17]: 87%
growth [19]: 88.9%
growth [20]: 93.2%

COc1ccc(C(Cn2ccnc2)Sc2ccc(Cl)c(Cl)c2)cc1 (centres undefined)
growth [1]: 82.8%
growth [2]: 69.7%
growth [3]: 91.3%
growth [4]: 85.5%
growth [5]: 78.2%
growth [6]: 50.7%
growth [7]: 60.2%
growth [8]: 88.1%
growth [9]: 77.8%
growth [10]: 87.6%
growth [11]: 100%
growth [12]: 56.2%
growth [13]: 96.1%
growth [14]: 79.1%
growth [16]: 90.9%
growth [18]: 95.6%
growth [19]: 92.1%
growth [20]: 71.6%

NC(=S)Nc1ccc2c(c1)Cc1ccccc1-2
growth [1]: 83.1%
growth [2]: 77.8%
growth [3]: 89.2%
growth [4]: 84.2%
growth [5]: 94.8%
growth [6]: 63.9%
growth [7]: 62.9%
growth [8]: 72.5%
growth [9]: 115%
growth [10]: 98.2%
growth [11]: 108%
growth [12]: 82%
growth [13]: 88.4%
growth [14]: 69.5%
growth [15]: 102%
growth [16]: 90.5%
growth [17]: 98.7%
growth [19]: 69.9%
growth [20]: 99.7%

CC(C)Nc1ccc(Nc2ccc(NC(C)C)cc2)cc1
growth [1]: 25.9%
growth [2]: 51.8%
growth [3]: 84.6%
growth [4]: 76.4%
growth [5]: 24.7%
growth [6]: 72.6%
growth [7]: 35.2%
growth [8]: 40.9%
growth [9]: 66%
growth [10]: 25.8%
growth [11]: 63.1%
growth [12]: 24.6%
growth [13]: 35.8%
growth [14]: 33.3%
growth [15]: 77.5%
growth [16]: 63.5%
growth [17]: 67.6%
growth [19]: 23.7%
growth [20]: 72%
